Our source for the binding signal values is article PMC7819943, “Rice protein-binding microarrays: a tool to detect cis-acting elements near promoter regions in rice”.

The full ranking holds about 39,000 sequences; the median of “fluorescence intensity (a.u.)” is about 4,300, and the highest 2% start at about 39,000. The full list was thinned out, with the highest values kept by preference.

The target of this experiment is T1, OsSMF1 (Oryza sativa, UniProt Q6ZLB0 1-436).
T1 sequence: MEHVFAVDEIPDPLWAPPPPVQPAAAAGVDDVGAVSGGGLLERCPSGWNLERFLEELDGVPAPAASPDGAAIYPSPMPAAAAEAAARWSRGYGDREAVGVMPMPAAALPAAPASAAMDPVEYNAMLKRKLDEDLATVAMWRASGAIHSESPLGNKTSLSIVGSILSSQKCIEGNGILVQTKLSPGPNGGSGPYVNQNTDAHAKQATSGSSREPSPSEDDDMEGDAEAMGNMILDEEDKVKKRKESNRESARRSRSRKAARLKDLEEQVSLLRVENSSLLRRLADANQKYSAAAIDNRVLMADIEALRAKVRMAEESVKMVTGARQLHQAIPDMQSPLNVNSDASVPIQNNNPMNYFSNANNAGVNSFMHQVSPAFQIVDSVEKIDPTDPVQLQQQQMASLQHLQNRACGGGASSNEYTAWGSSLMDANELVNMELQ
In words: protein-binding microarray (RPBM); PBS, 2% BSA, 51.3 ng/ul salmon testes DNA, 50 uM zinc acetate, 200 nM TF, 25 C, 1 h; high values mean tight binding. The settings on record: protein: recombinant; tags: N-terminal polyhistidine and DsRed monomer fusion (pET32a); chain copies: 2; label: CyDye5-dUTP incorporated in the synthesized complementary strand; 3' TTTTT single-stranded linker to array surface; dsDNA, one strand shown. An outline of the steps: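 An Axon 4000B scanner gave the binding signal as per-feature fluorescence intensity in arbitrary units. This followed washing of a custom Agilent array that had been incubated for 1 h at 25 °C with 200 nM protein in PBS, 2% BSA, salmon testes DNA and 50 µM zinc acetate. The proteins were transcription factors fused at the N-terminus to polyhistidine and DsRed, expressed in E. coli BL21-CodonPlus and purified on Ni–NTA.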
Consider “TGAAAATGGTGTTGGCATCATAAAATATTTAACCAACCCCCGGAGTCACCTAGTGCAG”, for which the binding signal is 3150 fluorescence intensity (a.u.).
Consider “ACACGCCACGCCGCCACCTCCACTTCGTTAACCCTTCTCCCGGAGTCACCTAGTGCAG”, for which the binding signal was 5410 fluorescence intensity (a.u.).
On to “CCGTCGCCGGCGGCGGATCGGCCCCACATCACCTCGGCCTCGGAGTCACCTAGTGCAG”, for which the binding signal is 3250 fluorescence intensity (a.u.).
“TATATATATATATATATATAAAGTGTATGACATGTGATCACGGAGTCACCTAGTGCAG”: the binding signal is 3970 fluorescence intensity (a.u.).
“TCACACCCCATCTATGTTGTCGCTCCACATAGGCTAGGCCCGGAGTCACCTAGTGCAG”: the binding signal was 3260 fluorescence intensity (a.u.).
On to “CTCTCACCATGCAAGATTTCCTTAGATTTGAGTTGAGTCACGGAGTCACCTAGTGCAG”, for which the binding signal was 3150 fluorescence intensity (a.u.).
For “TAGTTCTGAAGTCTGAAATCCTTGCGGTCCTTCACCGCCTCGGAGTCACCTAGTGCAG”, the binding signal is 55000 fluorescence intensity (a.u.).
For the sequence “CCACACACCATTGCCGCATCATCCACCACCGCCTCCTCAGCGGAGTCACCTAGTGCAG”, the binding signal is 5210 fluorescence intensity (a.u.).
For the sequence “CACCGCTACCTACGTTGTCGCCACCCACGTCAATAATCCTCGGAGTCACCTAGTGCAG”, the binding signal is 6310 fluorescence intensity (a.u.).
As to “ACAAGCCACGTAGGCGCCACGTCAGCCAAAACCGCCTTCACGGAGTCACCTAGTGCAG”, the binding signal was 44100 fluorescence intensity (a.u.).
For “GTCAGTGTGGCCACGTCAGCATCCTCTCTTTTCCTCTCTTCGGAGTCACCTAGTGCAG” the value was 40800 fluorescence intensity (a.u.); for “TGTAAACTTTTATGATCATTTAGGAGCTCTGGACAGTAATCGGAGTCACCTAGTGCAG”, 18200 fluorescence intensity (a.u.).
“TGTCCATGGTTTGTTGCTGCTGCGGTGGCACCAGTGCTGCCGGAGTCACCTAGTGCAG”: the binding signal is 7940 fluorescence intensity (a.u.).
In the case of “AGTATGAAAGACCTGAGGATGACCCGGATTATATTCCTATCGGAGTCACCTAGTGCAG”, the binding signal is 3320 fluorescence intensity (a.u.).
The value for “GCAAAAGCATCTTGGAGGAGATACAGTCAGCTGGCAATCCCGGAGTCACCTAGTGCAG” was 4160 fluorescence intensity (a.u.); that for “CATCGGACGGCCCATGTAGCCCAACTCCTCCGCTGCCACGCGGAGTCACCTAGTGCAG” was 3410 fluorescence intensity (a.u.); that for “ACACATGCTTCAAGTGGCTAAGAGGGCATCCTCCCTTTTACGGAGTCACCTAGTGCAG” was 16000 fluorescence intensity (a.u.).
“GAATAGAACATGTACAGTGACACATCTGCATTGGAAGCGTCGGAGTCACCTAGTGCAG”: the binding signal was 7380 fluorescence intensity (a.u.).
For “GCATGCGGGATAGGAGCTTGACTAGCATGACGAGGCAGAACGGAGTCACCTAGTGCAG” the value was 5890 fluorescence intensity (a.u.); for “GTGTGTGTGTGTGCTGCGTGTGCGTGTGCGCGCGCGTGCCCGGAGTCACCTAGTGCAG”, 5210 fluorescence intensity (a.u.).
With “GGCGGAGACGCGGGCGTGGCTCGGCGGCCTGCTAGTGTGACGGAGTCACCTAGTGCAG”, the binding signal is 3340 fluorescence intensity (a.u.).
On to “CGTCGCCTCGCCTCGTCACGGCCGCCTCCGCCATCGCCTCCGGAGTCACCTAGTGCAG”, for which the binding signal is 6060 fluorescence intensity (a.u.).
As for “GTGTGCCGCCGCCGCTGACTCCGGAGGGAGAGGACGAGCTCGGAGTCACCTAGTGCAG”, the binding signal is 3320 fluorescence intensity (a.u.).
In the case of “CTAGCTACTTCTATCCTCCACCTCCTAAATGATCGATTTGCGGAGTCACCTAGTGCAG”, the binding signal was 3740 fluorescence intensity (a.u.).
As for “TCGTGCTACAGATCTATAGCACACTACTCTTCTCTCTCTTCGGAGTCACCTAGTGCAG”, the binding signal is 3370 fluorescence intensity (a.u.).
“TTCACACCCAGATAAATACAGCCTACTAGACCAATAGCCACGGAGTCACCTAGTGCAG”: the binding signal was 40000 fluorescence intensity (a.u.).
With “AAATTCCACGTGCCACATATTTCGTTCATTTGAGTTTATTCGGAGTCACCTAGTGCAG”, the binding signal is 8820 fluorescence intensity (a.u.).
Regarding “TTATATCGTTTTAATTTCAATTAAACTTTCAATTTTAGTGCGGAGTCACCTAGTGCAG”, the binding signal is 48400 fluorescence intensity (a.u.).
On to “TTTGACATAGATGTGTTCCTCTAATGACATAGATGTGTTCCGGAGTCACCTAGTGCAG”, for which the binding signal is 3230 fluorescence intensity (a.u.).
Turning to “TTTTCATAAATGCTCCTTTGAAACAAATGATTTTACCCTACGGAGTCACCTAGTGCAG”, the binding signal was 43000 fluorescence intensity (a.u.).
Turning to “TTAATGATTTTATTTGAATGGATCAGGGTCCAATTTGCTGCGGAGTCACCTAGTGCAG”, the binding signal was 55800 fluorescence intensity (a.u.).
For “GAGCTTCTGACTCATCTTTACTAGGAAGGGTCTTTTCAAGCGGAGTCACCTAGTGCAG”, the binding signal was 39100 fluorescence intensity (a.u.).
For the sequence “TCTTGCCTTCTTGCCCTCCACACTGTCCACGTCTCTCCAACGGAGTCACCTAGTGCAG”, the binding signal is 4650 fluorescence intensity (a.u.).
The value for “ACATCATGCCACATGCTTCCAAGAAGGATCCCATAGATGTCGGAGTCACCTAGTGCAG” was 4220 fluorescence intensity (a.u.); that for “CGGCAGCCACCTCCCCACTCCATCCTCTCGTCCCCTTTTACGGAGTCACCTAGTGCAG” was 3870 fluorescence intensity (a.u.).
Turning to “ATTTAATAAAACTTATTTGGTGTTGTAAATGTTGCTAAATCGGAGTCACCTAGTGCAG”, the binding signal was 26700 fluorescence intensity (a.u.).
As to “GGATCAAATTGCCACATATGCGCCACGTTAATGCCACATCCGGAGTCACCTAGTGCAG”, the binding signal was 8660 fluorescence intensity (a.u.).
Turning to “TGGCCCATCAGAGTCAGAGCCGCCGCCGACTCCAGATTCCCGGAGTCACCTAGTGCAG”, the binding signal is 3220 fluorescence intensity (a.u.).
Regarding “CTTGCATTCCTTTTCTTCTCCTGAACTATATAAACACACTCGGAGTCACCTAGTGCAG”, the binding signal is 3290 fluorescence intensity (a.u.).
Regarding “GGCTTCCCGCGCCACAAGCTTTGCCGCCACCTCCTCCTCGCGGAGTCACCTAGTGCAG”, the binding signal was 3230 fluorescence intensity (a.u.).
For “CTGCTTGAATCCTTCTCGCTGAGCTGGCCTGCAGCCTTTTCGGAGTCACCTAGTGCAG” the value was 7190 fluorescence intensity (a.u.).
As to “GGCCCCGTCGACGCTGTGCACCAAACACAATAAAGACATGCGGAGTCACCTAGTGCAG”, the binding signal was 3430 fluorescence intensity (a.u.).
